# Experimental data as given in PubChem BioAssay AID1259309 (ICCB-Longwood Screening Facility, Harvard Medical School, 2017).
# In all, about 330,000 compounds went through this assay and about 1,800 (0.55%) were called active. Cut-off read from the data, not from the text of the source: active = growth inhibition above about 68%; inactive = the rest. Only a selection was taken, and actives are over-represented in it overall.
# Assay: growth inhibition of ugtP-null S. aureus, primary screen, RN4220 ugtP deletion, OD600 (AID 1259309);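 note: plate controls were untreated wells for no effect and antibiotic for full effect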
# Conditions: 16 h, hits give high values
row,SMILES,growth inhibition
1,Cc1ccc(-c2csc(N3CCCC3C(=O)NCCn3c(-c4ccncc4)nc4ccccc43)n2)cc1 (stereo not given),12.4% (inactive)
2,COc1ccc(-c2cc3ncccc3cn2)cc1,7.34% (inactive)
3,Nc1nonc1-n1nnc(C(=O)NN=Cc2ccc(Cl)cc2Cl)c1CN1CCCCC1,6.34% (inactive)
4,CCC1=C(OC(=O)N(CC)CC)N2C(=O)OC(=NCC3CC3)[C@]2(Cc2ccccc2)C2C1=CCC1C(=O)N(CC(=O)OC)C(=O)C12 (stereo not given in full),5.55% (inactive)
5,COc1cc(NC(=O)c2ccccc2NS(=O)(=O)c2ccc(Cl)s2)cc(OC)c1,88% (active)
6,O=C(Oc1ccc(C=NNc2ccccc2)cc1)c1ccccc1,-8.03% (inactive)
7,O=C(O)CS/C(=C\c1ccc(F)cc1)c1nc2ccccc2s1,-0.309% (inactive)
8,O=C(NC(=S)Nc1ccccc1N1CCCCC1)c1ccc(F)cc1,59.3% (inactive)
9,CCCCNC(=S)N(C)N=Cc1c(F)c(F)c(F)c(F)c1F,4.66% (inactive)
10,O=c1[nH]ncc(NN=Cc2cccnc2)c1Cl,8.44% (inactive)
11,CCOc1cc(C=NNC(=O)C(O)(c2ccccc2)c2ccccc2)ccc1OC(=O)c1ccco1,0.814% (inactive)
12,Cc1cc(N=Nc2ccc3ccccc3c2)ccc1O,100% (active)
13,O=C(C=Cc1ccccc1Cl)Nc1ccncc1,-22.9% (inactive)
14,COc1ccc2sc(-c3ccc(S(C)(=O)=O)cc3)c(C#Cc3cncn3C)c2c1,-24.1% (inactive)
15,Cc1ccc(C=NNC(=O)CSc2nc3ccccc3n2C)s1,0.402% (inactive)
16,ON=C1CC2(CC(=NO)C1=NO)OCCO2,-5.45% (inactive)
17,COc1ccc(C=NNC(=O)c2cc[n+]([O-])cc2)cc1,2.45% (inactive)
18,Cc1c(N2C(=O)CSC2=NN=Cc2ccccc2O)c(=O)n(-c2ccccc2)n1C,7.58% (inactive)
19,CC1(C)SC2C(NC(=O)COc3ccccc3)C(=O)N2C1C(=O)O (stereo not given),101% (active)
20,O=C(O)CCC(=NNC(=O)c1cn(-c2ccccc2)nc1-c1ccccc1)C(=O)O,0.633% (inactive)
21,CCOC(=O)CN1C(=O)NC(c2ccco2)C(C(C)=O)=C1C (stereo not given),-0.836% (inactive)
22,COc1ccc(CCNC(=O)C(Sc2ccccn2)c2ccccc2)cc1OC (stereo not given),9.85% (inactive)
23,COc1cc(C(c2c(O)c3ccccc3oc2=O)c2c(C)n(C)n(-c3ccccc3)c2=O)ccc1O (stereo not given),82.9% (active)
24,COc1ccc(N(CC(=O)NN=Cc2ccco2)S(=O)(=O)c2ccccc2)cc1Cl,2.1% (inactive)
25,O=C(CN1CCCCC1)Nc1ccc(Br)cc1C(=O)c1ccccc1Cl,88.6% (active)
